PubChem BioAssay (Tox21)
Unmarked numbers belong to inactive results. Active and inactive are the calls of the source. Calls follow the shape of the full dose curve.

target: Estrogen receptor (Homo sapiens) (UniProt P03372); experiment: qHTS assay to identify small molecule agonists of the estrogen receptor alpha (ER-alpha) signaling pathway in the presence of an antagonist (AID 1259383); settings: VM7Luc4E2 cells, ERE-luciferase, +ICI-182,780, 22 h; series mostly up to 42.5 µM; activation: at the top concentration; also: nearly all actives have a fitted effect of over 15% in size; as to activation: top concentration of the series differs between compounds
Excerpt: National Center for Advancing Translational Sciences [NCATS] NIH Chemical Genomics Center [NCGC] U.S. Environmental Protection Agency [EPA] National Institutes of Environmental Health Sciences [NIEHS] National Toxicology Program [NTP] Assay overview: Estrogen receptor (ER), a member of nuclear hormone receptor plays an important role in development, metabolic homeostasis and reproduction. Two subtypes of ER, ER-alpha and ER-beta, have similar expression patterns with some uniqueness in both types. Endocrine disrupting chemicals (EDCs) and their interactions with steroid hormone receptors like ER causes disruption of normal endocrine function. Therefore, it is important to understand the effect of environmental chemicals in ER signaling pathway. For identifying ER agonists, VM7Luc4E2 cell line has been used in the current assay. VM7Luc4E2 cell line (provided by Denison MS, University of California) endogenously expresses full-length ER-alpha and is stably transfected with a plasmid containing four estrogen responsive elements (ERE) upstream of a luciferase reporter gene. This current screening for measuring luciferase reporter gene activity using VM7Luc4E2 cells against Tox21 10K library collection is a confirmation study on agonist mode screening in presence of ER-antagonist (ICI-182,780) at 10.0nM final concentration.
Assay Protocol Summary: VM7Luc4E2 cells were cultured in phenol red free assay medium containing 10% charcoal stripped FBS for 5 days prior to the assay. The cells were dispensed at 4,000 cells in 4uL of assay medium per well into white wall/solid-bottom 1536-well plates (Corning Life Sciences, Corning, NY) using a Multidrop Combi (Thermo Fisher Scientific Inc., Waltham, MA) dispenser. After the assay plates were incubated at 37C and 5% CO2 for 24hr, 1uL of 10.0nM (final concentration) ICI-182,780 or assay buffer was added using two separate tips of Flying Reagent Dispenser (FRD, Aurora Discovery, San Diego, CA). Then 23nL of compounds dissolved in DMSO at 15 concentrations and positive controls or DMSO only was transferred to the assay plates by a Pintool station (Wako, San Diego, CA). The assay plates were incubated at 37C and 5% CO2 for 22hr. For luciferase read, 4uL/well ONE-Glo reagent (Promega Corporation, Madison, WI) was added to each well using FRD and after 30min incubation at room temperature, luminescence signal was measured on ViewLux plate reader (PerkinElmer, Shelton, CT).
% is scaled to controls: 0 for no effect and ±100 for the full control effect; potency is read from the fitted curve at half-maximal effect.

Estrogen receptor (Homo sapiens), sequence (P03372 whole entry, looked up): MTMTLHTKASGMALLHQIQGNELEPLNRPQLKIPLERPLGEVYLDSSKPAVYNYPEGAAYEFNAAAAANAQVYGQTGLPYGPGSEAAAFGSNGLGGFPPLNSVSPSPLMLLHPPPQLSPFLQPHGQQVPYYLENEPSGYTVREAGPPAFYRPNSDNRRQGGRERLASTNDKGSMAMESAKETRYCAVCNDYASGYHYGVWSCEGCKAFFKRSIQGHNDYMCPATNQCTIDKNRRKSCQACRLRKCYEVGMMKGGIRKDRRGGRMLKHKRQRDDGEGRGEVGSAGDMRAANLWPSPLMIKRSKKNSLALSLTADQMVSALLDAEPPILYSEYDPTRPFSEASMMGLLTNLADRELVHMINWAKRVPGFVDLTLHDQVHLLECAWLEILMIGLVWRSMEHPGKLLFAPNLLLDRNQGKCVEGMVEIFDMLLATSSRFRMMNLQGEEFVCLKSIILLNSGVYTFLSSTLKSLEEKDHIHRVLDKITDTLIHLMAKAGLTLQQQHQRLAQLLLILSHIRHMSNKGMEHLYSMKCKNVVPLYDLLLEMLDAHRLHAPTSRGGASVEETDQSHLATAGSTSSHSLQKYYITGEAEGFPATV

| SMILES | activation | Potency |
| --- | --- | --- |
| C[C@H]1C[C@H]2[C@@H]3CCC4=CC(=O)C=C[C@]4(C)[C@@]3(Cl)[C@@H](O)C[C@]2(C)[C@@]1(O)C(=O)CO | 0.294% | – |
| CCN(CC)CCNc1ccc(CNC=O)c2sc3ccc(OC)cc3c(=O)c12 | -0.0267% [at 92.4 µM] | – |
| CCOC(=O)C1=C[C@]2(CC)CCCN3CCc4c(n1c1ccccc41)[C@@H]32 | -1.93% | – |
| Cc1cc(C(=O)O)ccc1[N+](=O)[O-] | 0.827% [at 92.4 µM] | – |
| Cc1oc2c(NC(=O)c3c(Cl)cccc3Cl)cccc2c1C(C)(C)O | 0.0996% [at 92.4 µM] | – |
| Cc1oc(-c2ccccc2)nc1CCOc1cccc2c1ccn2CCC(=O)O | 0.291% [at 92.4 µM] | – |
| CC(=O)c1ccc2c(c1)N(CCCN1CCC(CCO)CC1)c1ccccc1S2 | 0.49% | – |
| COc1ccc(C(=O)c2ccc(OC)cc2O)c(O)c1 | – | 8.7 µM (active) |
| CCOC(=O)C(O)c1ccccc1 (stereo not given) | 0.913% | – |
| COC(=O)C1=C(C)NC(COC(N)=O)=C(C(=O)OC(C)C)C1c1cccc(Cl)c1Cl (stereo not given) | 0.126% | – |
| Nc1c(CC(=O)O)cccc1C(=O)c1ccc(Br)cc1 | -0.214% | – |
| O=C(O)CNCC(=O)O | -1.55% [at 8.39 µM] | – |
| Brc1c2ccccc2c(Br)c2ccccc12 | -0.192% [at 8.39 µM] | – |
| CC(CC=O)c1ccccc1 (stereo not given) | -0.908% [at 92.4 µM] | – |
| CCCCCCCCCOS(=O)(=O)O | 0.8% [at 92.4 µM] | – |
| COc1ccc(C(=O)N2CCN(CC(=O)N3CCOCC3)CC2)cc1 | 0.649% | – |
| O=C1C(O)=C(O)C(=O)C(O)=C1O | -1.12% | – |
| CNCCCN1c2ccccc2CCc2ccccc21 | -1.91% | – |
| c1ccc(C(O[C@H]2CCCN(CCc3ccc4c(c3)OCO4)C2)c2ccccc2)cc1 | -1% | – |
| COc1cccc(N(C)C(=S)Oc2ccc3c(c2)CCCC3)n1 | -0.659% | – |

| SMILES | activation | Potency |
| --- | --- | --- |
| CC(=O)c1cccc([N+](=O)[O-])c1 | -0.214% [at 92.4 µM] | – |
| C[N+]1(CC2COC(c3ccccc3)(C3CCCCC3)O2)CCCCC1 (stereo not given) | 0.641% | – |
| CCCCCCCN | 0.246% [at 92.4 µM] | – |
| C[Si](C)(CCCN)O[Si](C)(C)CCCN | 0.262% [at 92.4 µM] | – |
| Cc1nn(C)c(Oc2ccccc2)c1/C=N/OCc1ccc(C(=O)OC(C)(C)C)cc1 | -14.8% [at 92.4 µM] | – |
| CCCCCCCCO[C@@H]1O[C@H](CO)[C@@H](O)[C@H](O)[C@H]1O | 0.36% [at 92.4 µM] | – |
| CC(C)Nc1ccc(NC(C)C)c2c1C(=O)c1ccccc1C2=O | -8.96% | – |
| O=CC1CC=CCC1 (stereo not given) | 0.0869% [at 92.4 µM] | – |
| COc1ccc(C(=O)Nc2nc3ccccc3c(NCc3ccccc3)c2C#N)cc1 | 0.465% [at 92.4 µM] | – |
| C/C=C/C(=O)CC | -1.93% [at 19 µM] | – |
| CCCCc1nc2cccnc2n1Cc1ccc(-c2ccccc2-c2nnn[nH]2)cc1 | -0.814% [at 92.4 µM] | – |
| COC(C)OC | -0.093% [at 92.4 µM] | – |
| CCCCC/C=C\C/C=C\CCCCCCCC(=O)NC(C)c1ccccc1 (stereo not given) | 0.493% | – |
| CCCCCCOC(=O)NC(=N)c1ccc(NCc2nc3cc(C(=O)N(CCC(=O)OCC)c4ccccn4)ccc3n2C)cc1 | 0.779% | – |
| O=S(c1cc(Cl)cc(Cl)c1O)c1cc(Cl)cc(Cl)c1O | -0.87% | – |
| CCOC(=O)c1cccnc1 | -0.584% | – |
| OCCNCc1ccccc1 | -0.803% [at 92.4 µM] | – |
| CCCC(=O)Nc1ccc(O)c(C(C)=O)c1 | 0.944% | – |
| O=C(OCCCCCCOC(=O)c1ccccc1)c1ccccc1 | 3.78% [at 92.4 µM] | – |
| C[C@@H]1C[C@H]2O[C@@]3(O[C@@H]2C(C)(C)O)[C@H](O)[C@@]2(C)[C@@H]4CC[C@H]5C(C)(C)[C@@H](O[C@@H]6OC[C@@H](O)[C@H](O)[C@H]6O)CC[C@@]56C[C@@]46CC[C@]2(C)[C@@H]13 | -0.0899% | – |
